# Measurements as given in PubChem BioAssay AID720580 (National Center for Advancing Translational Sciences (NCATS), 2013).
# Out of some 330,000 compounds screened, about 1,500 (0.45%) were called active. Another 6% or so got no clear call; they are omitted. Calls come from the whole dose curve; tested in A549 cells. The entries come from a sample that favours actives as a whole. Entries that show only a call come without a potency.
# Test: qHTS for Stage-Specific Inhibitors of Vaccinia Orthopoxvirus: Venus Reporter Primary qHTS; note: nearly all actives have a fitted effect of over 30% in size
# Conditions: Vaccinia virus Venus reporter expression, fluorescence; series mostly up to 36.5 µM
# Potency is the fitted concentration of half-maximal effect.
row,SMILES,Potency
1,COc1cc2nc(N3CCCN(C)CC3)nc(NC3CC3)c2cc1OC,inactive
2,COC(=O)c1ccc(NC(=O)CSc2nnc(C3CC3)n2C)cc1,inactive
3,COc1cc(OC)c(/C=C/c2ccnc3ccccc23)c(OC)c1,inactive
4,CCOC(=O)c1cc2cc(OC)ccc2n1C1CCN(C)CC1,inactive
5,CC(C)C[C@H](CO)Nc1nc(N(C)c2cccc(Cl)c2)c2ncn(C(C)C)c2n1,inactive
6,CCOC(=O)N1C(=O)C[C@](Sc2ccc(C)cc2)(C(=O)OC)[C@H]1c1ccccc1,inactive
7,CCOC1=C2[C@@H](CN(S(=O)(=O)c3ccc(C)cc3)[C@H]2c2ccccc2F)[C@H]2C(=O)N(Cc3ccccc3)C(=O)[C@H]2C1,inactive
8,Cn1c(Nc2cccc(Cl)c2)nc2ccccc21,inactive
9,COc1ccc(CN(Cc2ccccc2)C(=O)c2ccc(O)cc2)cc1COc1ccc(NC(C)=O)cc1,inactive
10,CC(CCC(=O)O)C1CCC2C3C(O)C[C@@H]4CC(O)CC[C@@]4(C)C3CC[C@@]12C (stereo partly drawn),inactive
11,O=C(Nc1ccccc1)c1ccccc1OCc1ccccc1,inactive
12,O=S1(=O)CC(N2CCN(c3ccccn3)CC2)CN1Cc1ccc(F)cc1 (stereo not drawn),inactive
13,CCCCC[C@H](C)N1C[C@@H](COCc2ccccc2)Oc2cc(N3CC[C@@H](N(C)C)C3)ccc2S1(=O)=O,inactive
14,COC1C(O)C(C)OC(OC2CCC3(C=O)C(CCC4C3CCC3(C)C(C5=CC(=O)OC5)CCC43O)C2)C1O (stereo not drawn),0.1 µM (active)
15,N#Cc1cccc(NC(=O)c2cc(C3CCCCN3C(=O)CCc3ccccc3)on2)c1 (stereo not drawn),inactive
16,CCCCNC(=O)C[C@@H]1C[C@@]2(C(=O)OC)CC(C)(C)CC=C2N(Cc2ccco2)C1=O,inactive
17,COC(=O)C1=CN(c2c(C)cc(C)cc2C)C(N)=C(C#N)C1c1cccc(F)c1 (stereo not drawn),inactive
18,COc1cc(C#Cc2ccc3cc(CCCO)oc(=O)c3c2)cc(OC)c1,inactive
19,O=c1[nH]nc(SCCS(=O)(=O)c2ccc(F)cc2)n1-c1ccccc1C(F)(F)F,3.16 µM (active)
20,O=c1[nH]c(NCCO)nnc1Cc1ccc(Cl)cc1,inactive
21,O=C1Nc2ccccc2NC(c2ccc3c(c2)OCO3)=C1N(Cc1ccc(F)cc1)C(=O)c1ccco1,inactive
22,Brc1ccc2ncnc(NCc3cccnc3)c2c1,inactive

row,SMILES,Potency
1,O=S1(=O)CC(N2CCN(Cc3ccccc3F)CC2)CN1Cc1cn(Cc2ccccc2)nn1 (stereo not drawn),inactive
2,CCc1nc2c(OCc3ccc(F)c(F)c3)cccn2c1N(C)C(=O)c1ccco1,inactive
3,COC(=O)[C@]12CCCCC=C1N(Cc1ccco1)C(=O)[C@H](CC(=O)NCCCCc1ccccc1)C2,inactive
4,Cc1cccc(NC(=O)c2nnn(-c3cccc(C(F)(F)F)c3)c2N)c1,inactive
5,COc1ccc(S(=O)(=O)N[C@@H]2C=C[C@@H](CC(=O)N3CCc4ccccc4C3)O[C@@H]2CO)cc1,inactive
6,COC(=O)[C@]12CCCCC=C1N(Cc1ccco1)C(=O)[C@H](CC(=O)NCC1CCCCC1)C2,inactive
7,Cc1ccc(C)c(S(=O)(=O)N2CCN(c3ncnc4sccc34)CC2)c1,2.51 µM (active)
8,COc1cc(CNc2ncnc3c2ncn3[C@H]2CN(Cc3cccs3)C[C@@H](CO)O2)cc(OC)c1OC,inactive
9,CCCC[C@@H]1CN=C(N)N1CCc1cc(C(F)(F)F)cc(C(F)(F)F)c1,10 µM (active)
10,CCOC(=O)[C@]12CCC=C1N(CCC1=CCCCC1)C(=O)[C@H](CC(=O)NCc1ccc(C)o1)C2,inactive
11,CCOC(=O)C1CCCN(C(=O)/C=C/c2ccc(OC)cc2)C1 (stereo not drawn),inactive
12,COc1cc(/C=C2\Oc3ccc(C#Cc4ccc(O)cc4)cc3C2=O)cc(OC)c1,8.91 µM (active)
13,COc1ccc(OC)c(Cc2nnc(CCC(=O)NC3CCCC3)o2)c1,inactive
14,CN(C)c1ccc(/C=N\Nc2ccc([N+](=O)[O-])cc2[N+](=O)[O-])cc1Cl,inactive
15,CC(=O)N1Cc2cc(C(=O)NCc3cccc(F)c3)nc(-c3cccc(C4=CCCC4)c3)c2[C@H]1CCO,inactive
16,COc1cc(NC(=O)c2[nH]cnc2C(N)=O)cc(C(=O)Nc2cccc(C(F)(F)F)c2)c1,10 µM (active)
17,CN(C)CCNC(=O)c1ccc(Cl)c2cc3ccccc3nc12,4.47 µM (active)
18,CN(C)c1cccc(NC(=O)c2ccc(-c3ccc(F)c(F)c3)c3ccoc23)c1,inactive
19,O=C(Nc1ccc(Cl)c(C(F)(F)F)c1)C1Cc2c(-c3ccccc3Oc3ccccc3)ccnc2O1 (stereo not drawn),inactive
20,CC(C)C[C@H]1CN([C@@H](Cc2ccccc2)CN2CCC[C@@H]2CN2C(=O)C(=O)NC[C@@H]2Cc2ccc(O)cc2)C(=O)C(=O)N1CCc1ccccc1,inactive
21,O=C(c1cnn2c1NC(=C1CC1)C=C2C(F)F)N1CCc2ccccc2C1,inactive
